Assay outcomes as filed in PubChem BioAssay.
KCNQ2 block = inhibitors of rat KCNQ2 potassium channel; 310,000 compounds, 1.1% hits; B-score at 10 µM; CHO-K1 KCNQ2, FluxOR thallium flux, 20 min; hits give low values;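 active = fluorescence ratio B-score at most minus 3 library SDs, with starting brightness B-score within 2 library SDs, cut at about -5.5 in these data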
KCNQ2 enhance = enhances the rat KCNQ2 potassium channel | B-score at 10 µM | 310,000 compounds, 0.54% hits | O88943 | AID 2239 | CHO-K1 KCNQ2, FluxOR thallium flux fluorescence; hits give high values;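 active = fluorescence ratio B-score at least 3 SD of library B-scores, with initial fluorescence B-score within 3 of them, cut at about 5.3 in these data; same plate scores as AID 2156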;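 also: B-score of peak minus minimum over baseline fluorescence ratio after K+ and Tl+ stimulus; positive B-score means potentiation of KCNQ2 with more thallium influx and brighter signal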
The depositor's hits bear a star. Most compounds without a hit are left out; they make up all but 1.6% or so of the library.

How did O=C(Nc1ccnn1C1CCN(Cc2ccccc2F)CC1)C1CCCC1 do in these assays?
KCNQ2 block: inactive

What do the screens show for `CN(Cc1cccc(C(F)(F)F)c1)C(=O)C1CCC(=O)N(CC2CCCCC2)C1` (configuration not stated)?
KCNQ2 block: inactive

Results for NC(=O)c1nc(-c2ccco2)nc2c1[nH]c(=O)n2-c1ccc(Cl)c(Cl)c1 ?
KCNQ2 block: inactive; KCNQ2 enhance: 0.5

What do the screens show for `COc1ccc(S(=O)(=O)NCc2csc(C)n2)cc1OC`?
KCNQ2 block: inactive

How did CC(=N\NC(=O)c1ccccc1)/C(=N/O)C(=O)Nc1ccccc1 do in these assays?
KCNQ2 block: inactive

Results for O=C(Nc1ccc2ccccc2c1)C(c1ccccc1)C1CCCC1 (configuration not stated) ?
KCNQ2 block: -5.7*; KCNQ2 enhance: -5.7

How did Cc1nn(-c2ccccc2)c(C)c1[N+](=O)[O-] do in these assays?
KCNQ2 block: inactive

How did O=C(NCCCN1CCOCC1)c1ccccc1N1C(=O)[C@@H]2Cc3c([nH]c4ccccc34)C(c3ccc(F)cc3)N2C1=O (some centres not stated) do in these assays?
KCNQ2 block: -7.1*; KCNQ2 enhance: -7.1

Results for CCN(CC)C(=O)C(Sc1nnnn1-c1ccc(O)cc1)c1ccccc1 (configuration not stated) ?
KCNQ2 block: -6.1*; KCNQ2 enhance: -6.1

How did S=C1NC2=C(CCC/C2=C\c2ccccc2)C(c2ccccc2)N1 (configuration not stated) do in these assays?
KCNQ2 block: inactive; KCNQ2 enhance: 0.15

What do the screens show for `COc1ccc2nc(/N=C/c3c(C)[nH]n(-c4ccc(C)cc4)c3=O)sc2c1`?
KCNQ2 block: inactive; KCNQ2 enhance: 21*

Results for Cc1ccc(C)c(CN2C(=O)NC3(CCCCCC3)C2=O)c1 ?
KCNQ2 block: inactive; KCNQ2 enhance: 1.2

How did Cc1ccccc1C(=O)O/N=C(\N)c1ccccc1 do in these assays?
KCNQ2 block: inactive

What do the screens show for `CCC(c1nnc(SCc2nc3ccccc3s2)n1Cc1ccccc1)N(C)C` (configuration not stated)?
KCNQ2 block: -6.3*; KCNQ2 enhance: -6.3

Results for O=C(OCc1ccc([N+](=O)[O-])cc1)c1ccc(N2CCCC2)c([N+](=O)[O-])c1 ?
KCNQ2 block: inactive

What do the screens show for `O=C(NCc1ccccc1)C(=O)Nc1nc(C23CC4CC(CC(C4)C2)C3)cs1`?
KCNQ2 block: inactive; KCNQ2 enhance: 5.5*

What do the screens show for `COc1ccc(C2Nc3ccccc3C(=O)N2Cc2ccco2)cc1COc1ccc([N+](=O)[O-])cc1` (configuration not stated)?
KCNQ2 block: -6.8*; KCNQ2 enhance: -6.8

What do the screens show for `CCOC(=O)c1c(C=O)c(C)n(Cc2ccc(C)cc2)c1C`?
KCNQ2 block: inactive

What do the screens show for `N#C/C(=C/c1ccc(N2CCCCC2)o1)c1cccc(F)c1`?
KCNQ2 block: inactive

How did Cc1ccc(-c2cc(C(=O)Nc3cc(C)on3)c3ccccc3n2)cc1 do in these assays?
KCNQ2 block: inactive

How did O=C(O)c1c2c(nc3ccccc13)/C(=C/c1cccc([N+](=O)[O-])c1)CCC2 do in these assays?
KCNQ2 block: inactive; KCNQ2 enhance: 2.8

How did Cc1ccc(-n2ncc3c2CCCC3NC(=O)CCn2ccnc2C)cc1C (configuration not stated) do in these assays?
KCNQ2 block: inactive

Results for O=C(c1cnn2c(C(F)(F)F)cc(-c3ccco3)nc12)N1CCc2ccccc2C1 ?
KCNQ2 block: -7*; KCNQ2 enhance: -7

How did O=C(c1ccc(Cl)c(Cl)c1)N1CCC(=O)N(C(COCc2ccccc2)Cc2ccccc2)CC1 (configuration not stated) do in these assays?
KCNQ2 block: -5.8*; KCNQ2 enhance: -5.8

Results for CCc1ccc(CN(C)C(C)C(=O)NCc2ccccc2)cc1 (configuration not stated) ?
KCNQ2 block: inactive

Results for CN(CC(=O)Nc1ccccc1-c1ccccc1)Cc1ccccc1Cl ?
KCNQ2 block: -6.3*; KCNQ2 enhance: -6.3

What do the screens show for `CC(=O)c1cnc2c(-c3ccc(Cl)cc3)c(C)nn2c1C`?
KCNQ2 block: -5.8*; KCNQ2 enhance: -5.8

What do the screens show for `COc1ccc(N2CCN(C(=O)c3oc4ccccc4c3NC(=O)Cc3cccc(OC)c3)CC2)cc1`?
KCNQ2 block: -5.8*; KCNQ2 enhance: -5.8

How did Cc1cc(C)c(S(=O)(=O)N(C)CC(N)=O)c(C)c1 do in these assays?
KCNQ2 block: -5.6*; KCNQ2 enhance: -5.6

How did CC(NC(=O)c1ccccc1F)c1nnc(SCC(=O)Nc2nnc(C3CC3)s2)n1C (configuration not stated) do in these assays?
KCNQ2 block: inactive; KCNQ2 enhance: 0.42

What do the screens show for `CC(C)(C)NC(=O)Nc1nnc(SCC(=O)NC2CCCCC2)s1`?
KCNQ2 block: inactive

Results for NC(=O)CSc1nccn1Cc1ccccc1 ?
KCNQ2 block: inactive; KCNQ2 enhance: 0.31

Results for OCCC1CN(Cc2ccc3c(c2)CCO3)CCN1Cc1ccc(F)cc1 (configuration not stated) ?
KCNQ2 block: inactive

How did O=C(c1ccc(Cl)c(S(=O)(=O)NCc2ccccc2)c1)N1CCN(c2ccccn2)CC1 do in these assays?
KCNQ2 block: -5.8*; KCNQ2 enhance: -5.8

What do the screens show for `CCOC(=O)CNc1c(-c2ccc(O)cc2)nc2ccc(Cl)cn12`?
KCNQ2 block: -5.7*; KCNQ2 enhance: -5.7

What do the screens show for `O=C(/C=C/c1ccccc1)C1C(=O)c2ccccc2C1=O`?
KCNQ2 block: inactive; KCNQ2 enhance: 5.8*

How did CCN1CCc2nc3sc(C(=O)N4CCc5ccccc5C4)c(N)c3cc2C1 do in these assays?
KCNQ2 block: inactive

What do the screens show for `Cc1cccc(OCCCOc2cccc3cccnc23)c1C`?
KCNQ2 block: inactive

What do the screens show for `CN(Cc1cnccn1)C(=O)C1CCC(=O)N(CCc2ccc(Cl)cc2)C1` (configuration not stated)?
KCNQ2 block: inactive; KCNQ2 enhance: 1.2

What do the screens show for `Cc1cc(Cl)c(S(=O)(=O)N2CCN(c3ccc(F)cc3)CC2)cc1OCC(N)=O`?
KCNQ2 block: inactive; KCNQ2 enhance: 0.29

What do the screens show for `O=C(N/N=C/c1ccco1)C1CC1`?
KCNQ2 block: inactive; KCNQ2 enhance: 1.2

What do the screens show for `Cc1ccc(N(C)S(=O)(=O)c2ccc(-c3cc(C)no3)s2)cc1`?
KCNQ2 block: -6.5*; KCNQ2 enhance: -6.5

How did Cc1ccccc1C(=O)N1CCN(c2ccc(NC(=O)c3ccc4c(c3)OCCO4)cc2)CC1 do in these assays?
KCNQ2 block: inactive

Results for COc1cc(OC)c(NC(=S)NCc2ccc(F)cc2)cc1Cl ?
KCNQ2 block: inactive

What do the screens show for `CCC1(O)CC(c2ccccc2)=NN1C(=O)c1ccccc1F` (configuration not stated)?
KCNQ2 block: inactive; KCNQ2 enhance: 5

Results for COC(=O)c1ccccc1NC(=O)c1ccccc1N(C)S(=O)(=O)c1ccccc1 ?
KCNQ2 block: inactive

What do the screens show for `NC(N)=N/N=C/c1ccc(OCc2ccccc2Cl)cc1`?
KCNQ2 block: -6.2*; KCNQ2 enhance: -6.2
